Molecules are shown by their SMILES. Structures can show the parent of a compound that is named as a salt. Whole data set: some 1,900 compounds, median “relative cell viability (CellTiter-Glo), compound plus cabozantinib, relative to the cabozantinib arm (arm median 1.05; reference not stated)” near 1.1, cut for the lowest 2% near 0.15. The sample holds the lowest values, similar compounds and a random draw of the others, so the mix is not that of the screen.

For the assay, the system named is Hep3B. The assay can be described thus: relative cell viability (CellTiter-Glo), compound plus cabozantinib, relative to the cabozantinib arm (arm median 1.05; reference not stated) (fraction); higher = more viable cells (less growth inhibition). Conditions: cabozantinib 2 µM; 4 days.
On to `CC(C)N(CCCNC(=O)Nc1ccc(C(C)(C)C)cc1)C[C@H]1O[C@@H](n2ccc3c(N)ncnc32)[C@H](O)[C@@H]1O`, for which the relative cell viability stood at 1.07.

On to `O=C1c2c(O)cc(O)cc2O[C@H](c2cc(O)c(O)c(O)c2)[C@H]1O` [Dihydromyricetin], for which the relative cell viability was 0.985. In the case of `CC(C)[C@H](O)C(=O)N[C@@H](C)C(=O)N[C@@H]1C(=O)N(C)CCc2ccccc21`, the relative cell viability was determined as 1.01. In the case of `CCN(c1cc(-c2ccc(CN3CCOCC3)cc2)cc(C(=O)NCc2c(C)cc(C)[nH]c2=O)c1C)C1CCOCC1` it was 0.911. Consider `CN1CCN(CCCNc2ncc(Cl)c(-c3cc4c(C(=O)NC5CC5)cccc4s3)n2)CC1`, for which the relative cell viability stood at 1.1. With `CCNC(=O)CCC/C=C\C[C@@H]1[C@@H](/C=C/[C@@H](O)CCc2ccccc2)[C@H](O)C[C@@H]1O` [Bimatoprost], the relative cell viability came out at 1.16. In the case of `C[C@H]1CO[C@@H]2Cn3cc(C(=O)NCc4ccc(F)cc4F)c(=O)c(O)c3C(=O)N12` it was 1.1; in that of `Cc1noc(NS(=O)(=O)c2ccc(N)cc2)c1C` [Sulfisoxazole], 1.01.

Consider `CCOc1nc2cccc(C(=O)OCc3oc(=O)oc3C)c2n1Cc1ccc(-c2ccccc2-c2noc(=O)[nH]2)cc1` [Azilsartan Medoxomil], for which the relative cell viability amounted to 1.22.

As for `O=C(Nc1ncc(SCCN2CCCC2)s1)[C@]1(c2ccc(S(=O)(=O)C3CC3)cc2)C[C@H]1C1CCCCC1`, the relative cell viability is 0.963. In the case of `CCOc1cc(C(=O)N2CCC(N3CCN(C)CC3)CC2)ccc1Nc1ncc2c(n1)N(C1CCCC1)c1ccccc1C(=O)N2C` it was 0.703. On to `CC(C=CC1(O)C(C)=CC(=O)CC1(C)C)=CC(=O)O` (stereo not drawn) [Abscisic Acid (Dormin)], for which the relative cell viability came out at 1.08. Consider `O=c1c2ccccc2oc2ccccc12` [Xanthone], for which the relative cell viability was 1.08. `Cc1cc(F)c(Nc2ncnc3cc(OCc4ccccc4)ccc23)cc1O`: the relative cell viability was found to be 1.05. As for `O=NO` [Sodium Nitrite], the relative cell viability stood at 1.09. Take `CCc1c(C(=O)NCCc2ccc(N3CCCCC3)cc2)[nH]c2ccc(Cl)cc12`: the relative cell viability was determined as 0.997. Then `CC(C)(C#N)c1cc(Cn2cncn2)cc(C(C)(C)C#N)c1` [Anastrozole], with 1.1. For `C/C(O)=C(\C#N)C(=O)Nc1ccc(C(F)(F)F)cc1` [Teriflunomide], the relative cell viability was 0.922. Then `CC[C@H](c1ccc(O)cc1)[C@@H](CC)c1ccc(O)cc1` [Hexestrol], with 1.19; and `CC(C(=O)O)c1ccc2c(c1)CC(=O)c1ccccc1S2` (stereo not drawn) [Zaltoprofen], with 1.17. In the case of `CSc1cccc(Nc2ncc3cc(-c4c(Cl)cccc4Cl)c(=O)n(C)c3n2)c1`, the relative cell viability stood at 0.748. In the case of `OCC(CO)N[C@H]1C[C@](O)(CO)[C@@H](O)[C@H](O)[C@H]1O` [Voglibose] it was 1.28; in that of `Nc1nc(O)c2ncn(CCC(CO)CO)c2n1` [Penciclovir], 1.08; in that of `O=C(Nc1cc(C(F)(F)F)cc(C(F)(F)F)c1)c1cc(Cl)ccc1O`, 0.122.

For the molecule `O=C(Nc1ccccc1)c1ccccc1O` [Salicylanilide], the relative cell viability was determined as 1.1. In the case of `CC(ONC(=O)c1cc(C(F)(F)F)cc(C(F)(F)F)c1)C(=O)Nc1ccc(Cl)cc1` (stereo not drawn) it was 1.15; in that of `O=C(O)Cc1cccc(OCCCN(Cc2cccc(C(F)(F)F)c2Cl)CC(c2ccccc2)c2ccccc2)c1`, 1.15. Then `CCOC(=O)c1ccc(N2NC(=O)C(=Cc3ccc([N+](=O)[O-])o3)C2=O)cc1`, with 1.02; and `CCOCC(O)COc1ccc(NC(=O)CC[S+](C)C)cc1` (stereo not drawn) [Suplatast Tosylate], with 1. In the case of `CC1(C)CNc2cc(NC(=O)c3cccnc3NCc3ccncc3)ccc21` [Motesanib Diphosphate (AMG-706)] it was 1.09. For the molecule `C=CC(=O)Nc1cccc(Nc2nc(Nc3ccc(NC4CN(CCF)C4)cc3OC)ncc2C(F)(F)F)c1`, the relative cell viability was determined as 0.885. In the case of `Cc1ccc(S(=O)(=O)n2c(N)nc3ccccc32)cc1` [ML130 (Nodinitib-1)], the relative cell viability came out at 1.2.

On to `Cc1ccc2c(=O)c3cccc(CC(=O)O)c3oc2c1C` [DMXAA (Vadimezan)], for which the relative cell viability was determined as 1.17.

In the case of `O=c1cc(CN2CCOCC2)occ1OCCCCCSc1ccnc2cc(C(F)(F)F)ccc12`, the relative cell viability amounted to 1.13. Then `Cc1c(-c2ccc(O)cc2)n(Cc2ccc(OCCN3CCCCCC3)cc2)c2ccc(O)cc12` [Bazedoxifene HCl], with 0.867; and `Cc1cccc(-c2[nH]c(CNc3ccccc3F)nc2-c2ccc3ncnn3c2)n1`, with 1.1; and `CC(C=CC(=O)NO)=CC(C)C(=O)c1ccc(N(C)C)cc1` (stereo not drawn) [Trichostatin A (TSA)], with 0.165. As to `CNCc1ccc(C)c(NC(=O)c2ccc(Nc3nc(-c4ccccc4)c4ccccc4n3)cc2)c1`, the relative cell viability worked out at 0.858.

Consider `CC(C)N(CC[C@H](c1ccccc1)c1cc(CO)ccc1O)C(C)C`, for which the relative cell viability was 1.1. On to `O=C(c1cccc(Cl)c1F)N1CCN(Cc2cccc(Nc3nccs3)n2)CC1`, for which the relative cell viability was determined as 1.06. Then `Clc1ccc(NN=C(c2ccccc2)c2ccccn2)nc1`, with 0.087.

In the case of `O=C(Nc1cccc(Cl)c1)c1ccccn1`, the relative cell viability worked out at 1.02. In the case of `C[C@H](CCC(=O)O)[C@H]1CC[C@H]2[C@@H]3C[C@H](O)[C@@H]4C[C@H](O)CC[C@]4(C)[C@H]3CC[C@]12C` [Hyodeoxycholic acid (HDCA)] it was 1.11; in that of `COC(=O)[C@H](CCSC)NC(=O)c1ccc(NC[C@@H](N)CS)cc1-c1ccccc1`, 1.16. With `NC1(Cc2ccc(Cl)cc2)CCN(c2ncnc3[nH]ccc23)CC1`, the relative cell viability came out at 0.989. Then `COc1nc(-c2ccc3c(c2)OCO3)n(-c2ccc(NC(=O)CSc3ccccc3)cc2)n1` [SecinH3], with 1.24. Consider `C[C@@H]1CC(=O)NN=C1c1ccc(NN=C(C#N)C#N)cc1` [Levosimendan], for which the relative cell viability worked out at 1.15. Then `Cc1coc2c1C(=O)C(=O)c1c-2ccc2c1CCCC2(C)C` [Tanshinone IIA], with 0.985.

For `Nc1nc(N)c2nc(-c3cccc(O)c3)c(-c3cccc(O)c3)nc2n1`, the relative cell viability worked out at 0.944.

As to `COc1ccc(C(=O)Nc2sc3c(c2C(N)=O)CCCC3)cc1OC`, the relative cell viability turned out to be 1.03. Then `Cc1ccc(NC(=O)C2(c3ccc4c(c3)OC(F)(F)O4)CC2)nc1-c1cccc(C(=O)O)c1` [VX-809 (Lumacaftor)], with 0.168. Then `CN(C)CCOc1ccc(/C(=C(/CCCl)c2ccccc2)c2ccccc2)cc1` [Toremifene Citrate], with 1.06; and `CC(C)C[C@H](NC(=O)[C@H](Cc1ccccc1)NC(=O)c1cnccn1)B(O)O` [Bortezomib (PS-341)], with 0.396.

(Values after the supplement of paper PMC9399229.)
